# High-throughput results: PubChem BioAssay, National Center for Advancing Translational Sciences (NCATS)
# Shiga toxin inh: A qHTS for Small Molecule Inhibitors of Shiga Toxin; Vero cells, Shiga toxin protein synthesis inhibition reporter; inhibition, % at 38.7 µM; actives 9.2% (n = 290,000); AID 2315, 2010; in the data active = inhibition mostly above about 28%, no sharp cut-off; inactive = mostly below about 43%
# NS1 inh: qHTS Assay for Inhibitors of Influenza NS1 Protein Function | Potency, µM (doses to about 46.1 µM) | AID 2326, 2010 | actives 0.4% (n = 270,000); calls by dose curve; also: actives are rising curves; nearly all actives have a fitted effect of over 50% in size
#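 OD600 was taken as the measure of yeast growth restored by compound in an NS1-expressing S. cerevisiae strain. Cells had been washed out of glucose medium and diluted 1:100 into galactose -URA medium, pH 6.0.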
# CHX counter: Cycloheximide Counterscreen for Small Molecule Inhibitors of Shiga Toxin. actives 12% (n = 300,000). cell reporter, cycloheximide protein synthesis inhibition counterscreen. max response, %; in the data active = max response mostly above about 13%, no sharp cut-off; inactive = mostly below about 14%; also: read at 38.3 µM for the half of the compounds with a filed dose
# AmpC inh detg: qHTS Inhibitors of AmpC Beta-Lactamase (assay with detergent); actives 0.041% (n = 370,000); Potency, µM (doses to about 114 µM), most hits filed as inhibitors; AmpC hydrolysis of nitrocefin, absorbance 480 nm, 0.01% Triton; P00811; AID 485294, 2010; also: nearly all actives have a fitted effect of over 25% in size
# Target sequence (P00811 whole entry, looked up): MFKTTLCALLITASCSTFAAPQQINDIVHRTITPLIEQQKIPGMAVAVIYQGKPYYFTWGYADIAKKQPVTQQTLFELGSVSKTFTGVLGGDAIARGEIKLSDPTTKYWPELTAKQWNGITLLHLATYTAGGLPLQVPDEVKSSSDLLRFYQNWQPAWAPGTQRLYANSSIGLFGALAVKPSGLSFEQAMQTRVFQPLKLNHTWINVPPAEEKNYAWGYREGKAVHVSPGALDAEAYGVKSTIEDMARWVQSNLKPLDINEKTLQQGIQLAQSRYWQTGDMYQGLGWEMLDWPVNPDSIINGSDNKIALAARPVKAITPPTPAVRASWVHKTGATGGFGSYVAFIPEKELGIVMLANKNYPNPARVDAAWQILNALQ
#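 AmpC (5.3 nM in the dispensed reagent) in 20 mM phosphate pH 7.0 with 0.01% (detergent screen) or 0.0001% Triton X-100 was preincubated with compounds for 15 min at room temperature. Nitrocefin was then added from an 800 uM solution, and hydrolysis was followed at 480 nm.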
# AmpC no deterg: qHTS Inhibitors of AmpC Beta-Lactamase (assay without detergent). P00811. AmpC nitrocefin hydrolysis, absorbance 480 nm, 0.0001% Triton. Potency, µM (doses to about 57.1 µM), hits mostly inhibitors. actives 0.52% (n = 330,000). AID 485341, 2010; also: nearly all actives have a fitted effect of over 20% in size
#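 AmpC (5.3 nM in the dispensed reagent) in 20 mM phosphate pH 7.0 with 0.01% (detergent screen) or 0.0001% Triton X-100 was preincubated with compounds for 15 min at room temperature. Nitrocefin was then added from an 800 uM solution, and hydrolysis was followed at 480 nm.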
# A number is an active result; 0 = inactive; ? = inconclusive; - = not tested or not shown. This is one part of a sample in which hits are shown more often than they occur. Unless noted, calls follow the shape of the dose curve; as a rule, active = well fitted curve in the direction sought with a large enough effect; inconclusive = small, poorly fitted or top-dose-only effect, or another doubt; inactive = no such curve, though single readings can be large; an effect the other way counts as inactive or inconclusive.
SMILES,Shiga toxin inh,NS1 inh,CHX counter,AmpC inh detg,AmpC no deterg
CCCOc1ccc(CNC(=O)C(C)n2nc(C)n3c(cc4occc43)c2=O)cc1 (stereo not drawn),-,-,-,0,-
Cc1ccc(NC(=O)Nc2cnccn2)cc1C,96,0,28,0,0
CC(=O)N1CCCC(C(=O)c2ccc(Oc3ccccc3)cc2)C1 (stereo not drawn),57,0,34,0,0
C=Cc1ccc(Cn2c(C)c(CNCc3ccc(SC)cc3)c(C(=O)O)c2C)cc1,-,-,-,0,-
CCOC(=O)c1cnc2c(C)cccc2c1NCc1ccco1,37,0,24,0,0
NC(=O)C1CCN(C(=O)C2CC(=O)N(Cc3ccccc3)C2)CC1 (stereo not drawn),-,-,-,0,0
Cc1ccc(OCC(=O)Nc2ccc(N(C)C)cc2)cc1,0,0,0,0,0
Cc1ccc(C=C2C(Cl)=C(Cl)C(Cl)=C2Cl)cc1,0,0,0,0,16µM
Cc1ccc2nc(N/N=C/c3ccco3)cc(C)c2c1,72,0,51,0,0
CCOC(=O)c1cc2sc(C)cc2n1CC(=O)Nc1ccc2c(c1)OCCO2,0,0,11.9,0,0
CC1CCN(C(=O)CSc2nc3ncccc3[nH]2)CC1,0,0,20.3,0,0
COCC1CCCN(C(=O)c2cc(COc3cccc4cccnc34)on2)C1 (stereo not drawn),0,0,0,0,0
CCOC(=O)c1c(C)oc2c1cc(O)c1ccccc12,108,0,35,0,0
Cc1ccc(C)c(OCCC(=O)N2CCN(S(=O)(=O)c3ccc([N+](=O)[O-])cc3)CC2)c1,-,-,-,0,0
COc1ccc(/C=C/c2cc(=O)c3cc(Cl)ccc3o2)cc1,0,0,0,0,0
Cc1ccc2[nH]c(=O)c(CN(CCc3ccccc3)C(c3nnnn3Cc3ccco3)C(C)C)cc2c1 (stereo not drawn),40,?,0,0,0
CCOCCOCCC(C(=O)OCC)P(=O)(c1ccccc1)c1ccccc1 (stereo not drawn),0,0,0,0,0
CCN(CC)C(=O)c1cc2c(=O)oc3ccccc3c2s1,34,0,27,0,0
Cc1nc2cc(Cl)ccc2c(=O)n1Cc1ccncc1,0,0,0,0,0
C[C@H](NC(=O)C1CCN(C(=O)[C@H](Cc2ccccc2)NC(=O)OC(C)(C)C)CC1)C(=O)O,0,0,0,0,0
Cc1ccc(C(=O)ONC(=O)c2ccc(Cl)cc2)cc1[N+](=O)[O-],34,0,21,0,0
Brc1ccc2[nH]c3nc(SCCN4CCOCC4)nnc3c2c1,0,0,0,0,0
O=C(Oc1ccc(Cl)cc1)N1CCOCC1,27,0,16,0,0
COc1ccc(OC)c(Cc2nnc(CCC(=O)NC3CCCCC3)o2)c1,29,0,25,0,0
COc1ccc(Nc2cccccc2=O)cc1,0,0,0,0,0
SMILES,Shiga toxin inh,NS1 inh,CHX counter,AmpC inh detg,AmpC no deterg
O=C(Nc1ccncc1)Nc1ccc(Cl)cc1,0,0,33,?,0
O=C(N/N=C/c1ccc([N+](=O)[O-])o1)c1cc(-c2ccncc2)nc2ccccc12,0,0,0,0,0
O=C(Oc1ccc(Cl)cc1)N1CCCCC1,49,0,35,0,0
CCCN1CCC(NC(=O)CCc2nnc(Cc3cc(OC)ccc3OC)o2)CC1,0,0,0,0,0
CN1C/C(=C/c2cccnc2)C(=O)/C(=C/c2cccnc2)C1,0,0,25,0,0
CN1CCc2c(sc3c2C(=O)NC(c2cn(Cc4ccccc4)c4ccccc24)N3)C1 (stereo not drawn),0,0,0,?,0
CC(C)[C@H](NS(=O)(=O)c1ccc2c(c1)OCCO2)C(=O)OCC(=O)Nc1ccccc1,0,0,14,0,0
CC(=O)N1CCc2cc(S(=O)(=O)NC(Cc3ccccc3)C(=O)Nc3cccc(C)c3)ccc21 (stereo not drawn),-,-,-,0,-
Cc1ccc(S(=O)(=O)N[C@H](C(=O)OCC(=O)NC(=O)Nc2ccc3c(c2)OCCO3)C(C)C)cc1,0,0,19,0,0
CC(C)COC(=O)Nc1nnc(SCCOc2ccccc2)s1,0,0,0,0,0
COc1ccc2nc(SCC(=O)O)nc(C)c2c1,0,0,0,0,0
O=C(O)CSc1nnc2c(n1)[nH]c1ccccc12,0,-,0,0,0
O=C(CSc1ncccn1)N1CCc2ccccc2C1,0,0,14,0,0
Cc1ccc(NC(=O)c2ccc(OC(F)(F)F)cc2)cc1S(=O)(=O)N(C)C,0,0,12,0,0
CC(C)OCCCN1CN(S(=O)(=O)c2ccc(Cl)cc2)c2nc3ccccc3nc21,0,0,18,?,0
Cc1cccc(Nc2nnc(SCC(=O)Nc3cccnc3Cl)s2)c1,0,0,27,0,0
Nc1cc(-c2ccc(Br)cc2)nn1S(=O)(=O)c1cccc2nsnc12,0,0,0,?,0
O=C(N/N=C\c1ccc(COc2ccc([N+](=O)[O-])cc2)o1)c1ccc(Cl)cc1,0,0,0,0,0
Cc1ccc(N2CC(C(=O)N3CCCc4ccccc43)CC2=O)cc1 (stereo not drawn),0,0,0,0,0
Cc1ccc2c(c1)c1nnc(SCC(=O)NC3CC3)nc1n2C,0,0,0,0,0
c1ccc2c(c1)[nH]c1nc(SCCN3CCOCC3)nnc12,0,0,13,0,0
Cc1ccc(CNC(=O)Cn2cc(C(=O)c3ccc(F)cc3)c(=O)c3ccc(C)nc32)cc1,-,-,-,0,-
CCN(CC)CCCNC(=O)c1ccc(S(=O)(=O)Nc2ccc(C)c(C)c2)cc1,-,-,-,0,0
Cc1cccc2[nH]c(SCC(=O)N3CCOCC3)nc12,108.7,0,0,0,0
CCc1nc(-c2ccc(C)nc2OC)no1,0,0,0,?,0
COc1ccc(/C=C/c2cc(OC)cc(=O)o2)cc1,86.0,-,48.9,-,-
CCCCSc1nnc2c(n1)[nH]c1ccccc12,128,0,46,?,0
COCCCN1CN(S(=O)(=O)c2ccc(C)cc2C)c2nc3ccccc3nc21,0,0,0,0,0
